# ChEMBL document CHEMBL1961873, “Compounds: GSK PKIS; Assays: Nanosyn kinase panel” (2012)
# Experiments:
# [1] = target: T1, Inhibitor of nuclear factor kappa-B kinase subunit epsilon (Homo sapiens) (UniProt Q14164); settings: at 1 µM;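 further: reported values are averaged percent inhibition figures against human IKKε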
# T1 sequence (whole entry): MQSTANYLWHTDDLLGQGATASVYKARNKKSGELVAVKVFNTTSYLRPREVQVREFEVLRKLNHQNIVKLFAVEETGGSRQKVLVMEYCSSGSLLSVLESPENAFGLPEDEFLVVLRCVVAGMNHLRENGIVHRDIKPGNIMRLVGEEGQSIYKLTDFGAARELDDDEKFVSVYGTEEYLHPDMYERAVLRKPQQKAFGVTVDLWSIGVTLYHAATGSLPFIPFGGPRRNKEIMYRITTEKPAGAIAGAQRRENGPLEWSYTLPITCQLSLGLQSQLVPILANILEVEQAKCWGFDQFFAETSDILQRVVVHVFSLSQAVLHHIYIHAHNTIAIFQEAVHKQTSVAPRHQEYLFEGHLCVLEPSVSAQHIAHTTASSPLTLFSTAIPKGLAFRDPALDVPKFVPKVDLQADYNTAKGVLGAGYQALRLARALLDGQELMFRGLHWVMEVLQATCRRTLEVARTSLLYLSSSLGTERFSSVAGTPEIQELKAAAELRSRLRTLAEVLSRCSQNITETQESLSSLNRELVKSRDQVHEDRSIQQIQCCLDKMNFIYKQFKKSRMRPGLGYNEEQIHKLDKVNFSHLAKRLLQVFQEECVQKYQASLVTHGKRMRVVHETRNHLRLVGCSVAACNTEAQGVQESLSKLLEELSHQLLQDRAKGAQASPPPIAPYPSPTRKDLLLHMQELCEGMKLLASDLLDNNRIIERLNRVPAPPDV
# [2] = target: T2, Serine/threonine-protein kinase Nek1 (Homo sapiens) (UniProt Q96PY6); settings: at 0.1 µM
# T2 sequence (whole entry): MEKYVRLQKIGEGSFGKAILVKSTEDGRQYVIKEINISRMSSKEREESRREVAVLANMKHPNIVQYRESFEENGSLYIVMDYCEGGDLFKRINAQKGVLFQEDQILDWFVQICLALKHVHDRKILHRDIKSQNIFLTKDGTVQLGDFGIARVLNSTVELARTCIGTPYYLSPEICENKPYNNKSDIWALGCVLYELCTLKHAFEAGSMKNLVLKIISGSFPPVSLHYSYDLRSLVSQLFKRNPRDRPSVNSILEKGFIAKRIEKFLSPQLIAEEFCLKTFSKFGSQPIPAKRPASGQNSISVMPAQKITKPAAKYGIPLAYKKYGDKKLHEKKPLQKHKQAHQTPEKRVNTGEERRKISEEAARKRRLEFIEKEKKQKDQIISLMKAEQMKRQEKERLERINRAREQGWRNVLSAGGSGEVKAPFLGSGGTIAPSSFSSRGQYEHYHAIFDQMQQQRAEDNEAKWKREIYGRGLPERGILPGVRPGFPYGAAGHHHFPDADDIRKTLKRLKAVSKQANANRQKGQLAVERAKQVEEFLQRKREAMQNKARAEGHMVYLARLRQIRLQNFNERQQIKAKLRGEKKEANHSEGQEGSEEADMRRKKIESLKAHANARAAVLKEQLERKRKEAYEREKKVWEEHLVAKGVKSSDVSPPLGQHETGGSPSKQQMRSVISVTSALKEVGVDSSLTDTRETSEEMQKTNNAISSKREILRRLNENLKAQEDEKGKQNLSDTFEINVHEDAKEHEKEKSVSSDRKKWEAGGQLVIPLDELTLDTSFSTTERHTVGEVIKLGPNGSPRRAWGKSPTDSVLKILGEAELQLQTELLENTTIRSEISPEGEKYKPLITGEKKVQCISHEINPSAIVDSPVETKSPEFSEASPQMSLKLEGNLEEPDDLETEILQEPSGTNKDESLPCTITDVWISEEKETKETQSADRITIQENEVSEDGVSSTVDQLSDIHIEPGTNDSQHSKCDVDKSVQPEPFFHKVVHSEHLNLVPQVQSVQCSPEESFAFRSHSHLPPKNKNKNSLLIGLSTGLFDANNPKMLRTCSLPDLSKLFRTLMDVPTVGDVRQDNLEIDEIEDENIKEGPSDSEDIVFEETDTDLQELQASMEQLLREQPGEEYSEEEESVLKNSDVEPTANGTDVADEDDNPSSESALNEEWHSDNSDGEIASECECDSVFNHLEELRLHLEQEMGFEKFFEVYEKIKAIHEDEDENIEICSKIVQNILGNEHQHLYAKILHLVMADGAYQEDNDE
# [3] = target: T2, Serine/threonine-protein kinase Nek1 (Homo sapiens); settings: at 1 µM
# [4] = target: T3, Serine/threonine-protein kinase Nek2 (Homo sapiens) (UniProt P51955); settings: at 0.1 µM
# T3 sequence (whole entry): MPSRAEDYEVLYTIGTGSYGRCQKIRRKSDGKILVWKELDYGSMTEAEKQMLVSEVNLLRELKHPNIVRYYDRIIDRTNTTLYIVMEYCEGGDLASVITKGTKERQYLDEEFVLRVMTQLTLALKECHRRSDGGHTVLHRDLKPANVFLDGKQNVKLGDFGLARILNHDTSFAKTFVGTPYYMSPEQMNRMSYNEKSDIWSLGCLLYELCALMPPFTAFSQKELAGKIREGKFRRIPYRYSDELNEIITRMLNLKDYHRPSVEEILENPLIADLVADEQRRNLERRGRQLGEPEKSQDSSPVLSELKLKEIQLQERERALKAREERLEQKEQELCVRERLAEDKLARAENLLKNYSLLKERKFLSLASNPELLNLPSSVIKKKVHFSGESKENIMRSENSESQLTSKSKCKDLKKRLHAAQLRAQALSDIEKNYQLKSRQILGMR
# [5] = target: T3, Serine/threonine-protein kinase Nek2 (Homo sapiens); settings: at 1 µM
# [6] = target: Serine/threonine-protein kinase Nek6 (Homo sapiens) (UniProt Q9HC98); settings: at 0.1 µM
# Chain of Serine/threonine-protein kinase Nek6 (Homo sapiens) (Q9HC98 whole entry): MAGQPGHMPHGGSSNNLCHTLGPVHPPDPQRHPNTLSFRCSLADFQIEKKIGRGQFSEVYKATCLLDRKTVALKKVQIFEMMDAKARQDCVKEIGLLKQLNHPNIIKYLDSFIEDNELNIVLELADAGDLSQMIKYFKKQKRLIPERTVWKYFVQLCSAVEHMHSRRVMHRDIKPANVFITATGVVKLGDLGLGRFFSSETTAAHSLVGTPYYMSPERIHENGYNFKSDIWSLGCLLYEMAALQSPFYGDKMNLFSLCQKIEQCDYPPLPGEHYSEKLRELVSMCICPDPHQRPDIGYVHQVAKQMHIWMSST
# [7] = target: Serine/threonine-protein kinase Nek6 (Homo sapiens) (UniProt Q9HC98); settings: at 1 µM
# [8] = target: Serine/threonine-protein kinase Nek7 (Homo sapiens) (UniProt Q8TDX7); settings: at 0.1 µM
# Chain of Serine/threonine-protein kinase Nek7 (Homo sapiens) (Q8TDX7 whole entry, looked up): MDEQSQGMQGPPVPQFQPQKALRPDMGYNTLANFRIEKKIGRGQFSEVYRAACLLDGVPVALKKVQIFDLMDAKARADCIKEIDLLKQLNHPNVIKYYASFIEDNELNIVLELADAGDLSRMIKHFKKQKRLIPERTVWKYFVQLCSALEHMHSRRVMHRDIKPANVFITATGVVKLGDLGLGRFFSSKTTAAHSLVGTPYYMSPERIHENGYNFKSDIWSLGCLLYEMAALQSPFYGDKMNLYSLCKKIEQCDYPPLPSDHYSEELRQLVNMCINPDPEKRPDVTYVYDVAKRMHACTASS
# [9] = target: Serine/threonine-protein kinase Nek7 (Homo sapiens) (UniProt Q8TDX7); settings: at 1 µM
# [10] = target: T4, Serine/threonine-protein kinase Nek9 (Homo sapiens) (UniProt Q8TD19); settings: at 0.1 µM
# T4 sequence (whole entry): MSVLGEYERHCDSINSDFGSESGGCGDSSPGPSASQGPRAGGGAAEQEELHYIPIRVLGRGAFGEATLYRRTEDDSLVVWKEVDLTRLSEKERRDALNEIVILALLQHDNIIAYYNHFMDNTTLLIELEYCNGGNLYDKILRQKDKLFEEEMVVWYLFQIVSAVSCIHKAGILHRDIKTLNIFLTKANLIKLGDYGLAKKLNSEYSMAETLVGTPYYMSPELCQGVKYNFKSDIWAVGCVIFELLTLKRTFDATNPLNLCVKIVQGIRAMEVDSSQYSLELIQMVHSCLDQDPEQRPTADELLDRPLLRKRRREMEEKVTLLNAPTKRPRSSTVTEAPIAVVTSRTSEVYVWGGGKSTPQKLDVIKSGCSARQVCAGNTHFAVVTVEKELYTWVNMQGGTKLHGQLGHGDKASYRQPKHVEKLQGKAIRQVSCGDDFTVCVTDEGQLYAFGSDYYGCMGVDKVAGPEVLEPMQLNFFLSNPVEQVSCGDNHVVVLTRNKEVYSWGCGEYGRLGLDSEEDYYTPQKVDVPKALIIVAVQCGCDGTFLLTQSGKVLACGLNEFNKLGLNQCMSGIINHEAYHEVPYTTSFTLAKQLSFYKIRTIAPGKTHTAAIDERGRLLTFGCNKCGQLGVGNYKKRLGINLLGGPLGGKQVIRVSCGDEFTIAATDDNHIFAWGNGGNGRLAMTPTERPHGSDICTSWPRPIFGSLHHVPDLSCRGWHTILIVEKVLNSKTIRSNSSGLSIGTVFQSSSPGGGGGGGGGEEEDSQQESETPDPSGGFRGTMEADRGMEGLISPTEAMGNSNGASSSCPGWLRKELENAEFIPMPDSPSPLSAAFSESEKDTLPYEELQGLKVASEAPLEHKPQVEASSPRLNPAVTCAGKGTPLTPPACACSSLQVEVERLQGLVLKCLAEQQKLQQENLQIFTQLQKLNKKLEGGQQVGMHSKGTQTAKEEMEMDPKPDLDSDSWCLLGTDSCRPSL
# [11] = target: T4, Serine/threonine-protein kinase Nek9 (Homo sapiens); settings: at 1 µM
# [12] = target: Serine/threonine-protein kinase PLK1 (Homo sapiens) (UniProt P53350); settings: at 0.1 µM
# Chain of Serine/threonine-protein kinase PLK1 (Homo sapiens) (P53350 whole entry): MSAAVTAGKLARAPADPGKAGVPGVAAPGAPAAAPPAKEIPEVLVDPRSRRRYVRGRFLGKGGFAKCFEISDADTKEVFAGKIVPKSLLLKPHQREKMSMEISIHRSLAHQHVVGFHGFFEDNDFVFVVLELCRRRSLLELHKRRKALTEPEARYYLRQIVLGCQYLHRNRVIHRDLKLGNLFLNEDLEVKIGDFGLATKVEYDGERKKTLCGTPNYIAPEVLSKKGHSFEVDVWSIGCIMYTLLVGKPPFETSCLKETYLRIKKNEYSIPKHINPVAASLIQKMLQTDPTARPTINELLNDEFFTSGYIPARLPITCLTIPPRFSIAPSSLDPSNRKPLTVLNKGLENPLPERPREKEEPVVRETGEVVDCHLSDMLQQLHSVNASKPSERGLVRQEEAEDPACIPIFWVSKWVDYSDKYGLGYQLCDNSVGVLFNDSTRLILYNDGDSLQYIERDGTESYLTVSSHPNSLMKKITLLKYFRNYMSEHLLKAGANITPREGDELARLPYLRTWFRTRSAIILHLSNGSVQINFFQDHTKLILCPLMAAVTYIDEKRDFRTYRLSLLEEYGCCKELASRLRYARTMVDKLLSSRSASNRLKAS
# [13] = target: Serine/threonine-protein kinase PLK1 (Homo sapiens) (UniProt P53350); settings: at 1 µM
# [14] = target: T5, Dual specificity protein kinase TTK (Homo sapiens) (UniProt P33981); settings: at 0.1 µM
# T5 sequence (whole entry): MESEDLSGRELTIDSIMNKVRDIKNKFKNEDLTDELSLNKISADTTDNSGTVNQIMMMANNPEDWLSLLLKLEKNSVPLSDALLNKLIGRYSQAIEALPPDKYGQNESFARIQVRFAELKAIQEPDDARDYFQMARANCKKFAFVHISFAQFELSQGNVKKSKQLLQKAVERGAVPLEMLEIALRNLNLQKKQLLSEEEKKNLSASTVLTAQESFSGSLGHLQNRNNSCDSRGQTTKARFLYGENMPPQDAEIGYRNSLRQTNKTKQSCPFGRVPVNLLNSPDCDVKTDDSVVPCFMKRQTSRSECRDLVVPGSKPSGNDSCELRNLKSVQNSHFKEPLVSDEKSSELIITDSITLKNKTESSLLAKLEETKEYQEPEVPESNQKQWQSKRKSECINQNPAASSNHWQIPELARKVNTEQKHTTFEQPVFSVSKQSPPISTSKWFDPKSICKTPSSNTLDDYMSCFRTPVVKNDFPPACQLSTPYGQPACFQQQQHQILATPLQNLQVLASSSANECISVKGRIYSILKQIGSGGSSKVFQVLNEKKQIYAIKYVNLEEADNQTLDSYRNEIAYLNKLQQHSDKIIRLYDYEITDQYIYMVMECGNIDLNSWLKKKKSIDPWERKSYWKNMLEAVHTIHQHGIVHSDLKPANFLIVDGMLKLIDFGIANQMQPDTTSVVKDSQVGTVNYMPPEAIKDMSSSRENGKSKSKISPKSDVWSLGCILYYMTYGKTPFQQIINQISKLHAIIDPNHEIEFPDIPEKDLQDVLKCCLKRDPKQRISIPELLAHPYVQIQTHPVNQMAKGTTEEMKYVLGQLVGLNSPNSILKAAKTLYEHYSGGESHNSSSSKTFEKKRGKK
# [15] = system: T6, Receptor-type tyrosine-protein kinase FLT3 (Homo sapiens), P36888 [D835Y]; settings: at 1 µM
# T6 sequence (whole entry): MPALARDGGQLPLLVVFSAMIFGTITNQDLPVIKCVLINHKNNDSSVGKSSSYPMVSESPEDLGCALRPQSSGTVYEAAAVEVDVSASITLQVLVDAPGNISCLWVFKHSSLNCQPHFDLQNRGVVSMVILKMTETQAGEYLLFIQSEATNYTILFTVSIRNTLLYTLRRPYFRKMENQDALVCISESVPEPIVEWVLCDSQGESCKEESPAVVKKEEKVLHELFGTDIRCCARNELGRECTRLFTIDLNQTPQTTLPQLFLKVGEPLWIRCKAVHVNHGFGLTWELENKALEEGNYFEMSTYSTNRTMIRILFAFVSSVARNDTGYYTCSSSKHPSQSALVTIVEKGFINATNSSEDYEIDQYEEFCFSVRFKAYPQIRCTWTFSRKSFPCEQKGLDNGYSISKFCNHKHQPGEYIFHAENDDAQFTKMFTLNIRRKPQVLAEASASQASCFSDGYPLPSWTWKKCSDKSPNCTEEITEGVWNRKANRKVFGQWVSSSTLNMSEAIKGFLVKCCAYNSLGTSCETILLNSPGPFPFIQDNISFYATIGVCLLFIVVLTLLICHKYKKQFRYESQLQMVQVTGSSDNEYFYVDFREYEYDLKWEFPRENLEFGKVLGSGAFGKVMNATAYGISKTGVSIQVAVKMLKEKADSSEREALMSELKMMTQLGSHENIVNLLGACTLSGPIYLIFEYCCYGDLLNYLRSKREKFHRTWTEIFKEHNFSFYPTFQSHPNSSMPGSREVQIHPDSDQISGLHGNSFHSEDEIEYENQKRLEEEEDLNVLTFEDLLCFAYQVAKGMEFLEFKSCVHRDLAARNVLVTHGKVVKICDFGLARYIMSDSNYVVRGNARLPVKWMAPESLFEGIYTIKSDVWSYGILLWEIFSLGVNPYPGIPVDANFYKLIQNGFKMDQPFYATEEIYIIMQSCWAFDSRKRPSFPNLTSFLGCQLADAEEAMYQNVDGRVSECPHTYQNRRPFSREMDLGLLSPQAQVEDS
# [16] = target: Vascular endothelial growth factor receptor 3 (Homo sapiens) (UniProt P35916); settings: at 0.1 µM
# Chain of Vascular endothelial growth factor receptor 3 (Homo sapiens) (P35916 whole entry): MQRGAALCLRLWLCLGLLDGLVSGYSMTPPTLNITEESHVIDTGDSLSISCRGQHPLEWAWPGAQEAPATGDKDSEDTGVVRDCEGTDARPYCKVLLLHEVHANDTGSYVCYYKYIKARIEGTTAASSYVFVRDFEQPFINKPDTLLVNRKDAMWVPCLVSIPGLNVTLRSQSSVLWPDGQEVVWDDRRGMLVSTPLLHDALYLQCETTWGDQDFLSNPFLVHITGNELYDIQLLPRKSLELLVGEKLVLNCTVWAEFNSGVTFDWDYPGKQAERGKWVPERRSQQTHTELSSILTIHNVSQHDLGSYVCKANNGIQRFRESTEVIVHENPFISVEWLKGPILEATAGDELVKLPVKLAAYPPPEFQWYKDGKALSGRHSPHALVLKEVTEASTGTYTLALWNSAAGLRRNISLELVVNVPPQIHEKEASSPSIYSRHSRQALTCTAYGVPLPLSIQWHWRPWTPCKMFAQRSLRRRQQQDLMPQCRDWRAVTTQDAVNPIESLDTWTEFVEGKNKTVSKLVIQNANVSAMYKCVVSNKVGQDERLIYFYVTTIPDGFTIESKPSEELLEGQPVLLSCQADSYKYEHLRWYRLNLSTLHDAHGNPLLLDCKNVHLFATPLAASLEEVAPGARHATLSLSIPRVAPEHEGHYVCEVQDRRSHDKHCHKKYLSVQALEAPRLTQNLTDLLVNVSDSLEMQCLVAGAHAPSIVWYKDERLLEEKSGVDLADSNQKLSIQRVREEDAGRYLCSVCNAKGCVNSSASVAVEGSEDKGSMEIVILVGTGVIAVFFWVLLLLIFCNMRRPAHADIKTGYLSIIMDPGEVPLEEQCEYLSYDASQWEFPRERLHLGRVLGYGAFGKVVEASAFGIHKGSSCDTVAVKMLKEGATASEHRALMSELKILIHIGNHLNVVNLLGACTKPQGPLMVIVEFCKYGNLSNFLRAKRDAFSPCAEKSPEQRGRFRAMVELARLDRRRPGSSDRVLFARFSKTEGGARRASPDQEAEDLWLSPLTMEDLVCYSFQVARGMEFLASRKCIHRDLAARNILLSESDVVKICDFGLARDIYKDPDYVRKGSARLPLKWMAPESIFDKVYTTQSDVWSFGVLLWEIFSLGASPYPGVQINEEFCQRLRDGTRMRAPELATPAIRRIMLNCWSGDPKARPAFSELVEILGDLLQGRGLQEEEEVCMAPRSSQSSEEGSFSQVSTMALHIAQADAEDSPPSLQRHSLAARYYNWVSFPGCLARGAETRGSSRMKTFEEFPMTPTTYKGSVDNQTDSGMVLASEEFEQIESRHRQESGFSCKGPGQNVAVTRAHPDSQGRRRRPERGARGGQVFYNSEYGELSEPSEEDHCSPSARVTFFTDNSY
# [17] = target: Vascular endothelial growth factor receptor 3 (Homo sapiens) (UniProt P35916); settings: at 1 µM
# [18] = target: Macrophage colony-stimulating factor 1 receptor (Homo sapiens) (UniProt P07333); settings: at 0.1 µM
# Chain of Macrophage colony-stimulating factor 1 receptor (Homo sapiens) (P07333 whole entry): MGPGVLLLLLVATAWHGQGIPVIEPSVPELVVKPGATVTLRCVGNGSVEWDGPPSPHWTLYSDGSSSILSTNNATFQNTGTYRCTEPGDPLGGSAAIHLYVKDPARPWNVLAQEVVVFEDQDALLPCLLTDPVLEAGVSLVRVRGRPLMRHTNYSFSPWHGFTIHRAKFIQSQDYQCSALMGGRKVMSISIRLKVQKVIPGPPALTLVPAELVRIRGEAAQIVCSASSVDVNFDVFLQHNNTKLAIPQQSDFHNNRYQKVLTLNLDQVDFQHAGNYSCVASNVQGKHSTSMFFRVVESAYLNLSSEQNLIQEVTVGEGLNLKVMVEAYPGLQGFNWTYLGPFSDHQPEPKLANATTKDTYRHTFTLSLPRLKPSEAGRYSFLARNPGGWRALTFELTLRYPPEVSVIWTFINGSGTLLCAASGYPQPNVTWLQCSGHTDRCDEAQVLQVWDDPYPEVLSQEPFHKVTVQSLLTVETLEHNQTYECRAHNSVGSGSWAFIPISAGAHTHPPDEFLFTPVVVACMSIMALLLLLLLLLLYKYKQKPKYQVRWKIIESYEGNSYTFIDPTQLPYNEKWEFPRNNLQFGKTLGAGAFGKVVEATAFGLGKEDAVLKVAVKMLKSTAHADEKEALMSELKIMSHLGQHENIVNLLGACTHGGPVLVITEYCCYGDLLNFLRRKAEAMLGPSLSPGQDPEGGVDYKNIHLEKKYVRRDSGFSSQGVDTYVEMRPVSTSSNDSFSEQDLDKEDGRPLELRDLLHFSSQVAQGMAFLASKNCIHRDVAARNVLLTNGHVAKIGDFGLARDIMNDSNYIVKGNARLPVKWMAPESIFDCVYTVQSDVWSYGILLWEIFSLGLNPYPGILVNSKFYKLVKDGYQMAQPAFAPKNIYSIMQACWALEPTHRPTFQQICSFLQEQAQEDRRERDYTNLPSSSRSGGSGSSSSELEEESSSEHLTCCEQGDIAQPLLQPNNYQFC
# [19] = target: Macrophage colony-stimulating factor 1 receptor (Homo sapiens) (UniProt P07333); settings: at 1 µM
# [20] = target: Tyrosine-protein kinase Fyn (Homo sapiens) (UniProt P06241); settings: at 0.1 µM
# Chain of Tyrosine-protein kinase Fyn (Homo sapiens) (P06241 2-537 limits assumed): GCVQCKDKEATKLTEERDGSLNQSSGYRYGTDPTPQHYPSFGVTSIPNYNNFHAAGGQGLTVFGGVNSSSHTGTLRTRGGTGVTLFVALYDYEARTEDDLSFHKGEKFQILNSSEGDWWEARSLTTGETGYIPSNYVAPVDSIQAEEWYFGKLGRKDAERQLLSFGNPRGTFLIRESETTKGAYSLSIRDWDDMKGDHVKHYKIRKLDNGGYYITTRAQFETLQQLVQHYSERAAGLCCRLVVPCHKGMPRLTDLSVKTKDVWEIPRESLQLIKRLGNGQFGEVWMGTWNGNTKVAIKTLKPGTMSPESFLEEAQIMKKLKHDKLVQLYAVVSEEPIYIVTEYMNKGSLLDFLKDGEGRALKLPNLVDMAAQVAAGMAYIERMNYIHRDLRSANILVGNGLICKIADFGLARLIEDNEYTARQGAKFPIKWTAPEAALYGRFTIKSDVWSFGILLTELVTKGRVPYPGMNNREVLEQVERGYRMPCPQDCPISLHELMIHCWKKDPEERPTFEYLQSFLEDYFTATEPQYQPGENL
compound,measurement,setting,value
COC(=O)Nc1nc2ccc(S(=O)(=O)c3ccc(NC(=O)Nc4cc(C(F)(F)F)ccc4F)cc3)cc2[nH]1,inhibition,[1],4.2%
same,inhibition,[2],2.08%
same,inhibition,[3],1.85%
same,inhibition,[4],3.76%
same,inhibition,[5],4.26%
same,inhibition,[6],4.42%
same,inhibition,[7],-3.58%
same,inhibition,[8],2.46%
same,inhibition,[9],2.19%
same,inhibition,[10],2.21%
same,inhibition,[11],7.16%
same,inhibition,[12],3.83%
same,inhibition,[13],2.15%
same,inhibition,[14],5.04%
same,inhibition,[15],7.26%
same,inhibition,[16],0.23%
same,inhibition,[17],0.36%
same,inhibition,[18],-1.07%
same,inhibition,[19],2.06%
same,inhibition,[20],1.02%
